We go through 106 compounds from PubChem BioAssay AID376 (PDSP, 2006).

Structures are written as SMILES. The campaign covered roughly 2,000 compounds. About 250 (12%) were called active. Rule as the data show it: active = hERG blockade below about -20% or above about 20%; inactive = in between. The list comes from a sample in which actives are over-represented; it also holds similar structures and randomly drawn compounds.

Chain of Voltage-gated inwardly rectifying potassium channel KCNH2 (Homo sapiens) (Q12809 whole entry, looked up): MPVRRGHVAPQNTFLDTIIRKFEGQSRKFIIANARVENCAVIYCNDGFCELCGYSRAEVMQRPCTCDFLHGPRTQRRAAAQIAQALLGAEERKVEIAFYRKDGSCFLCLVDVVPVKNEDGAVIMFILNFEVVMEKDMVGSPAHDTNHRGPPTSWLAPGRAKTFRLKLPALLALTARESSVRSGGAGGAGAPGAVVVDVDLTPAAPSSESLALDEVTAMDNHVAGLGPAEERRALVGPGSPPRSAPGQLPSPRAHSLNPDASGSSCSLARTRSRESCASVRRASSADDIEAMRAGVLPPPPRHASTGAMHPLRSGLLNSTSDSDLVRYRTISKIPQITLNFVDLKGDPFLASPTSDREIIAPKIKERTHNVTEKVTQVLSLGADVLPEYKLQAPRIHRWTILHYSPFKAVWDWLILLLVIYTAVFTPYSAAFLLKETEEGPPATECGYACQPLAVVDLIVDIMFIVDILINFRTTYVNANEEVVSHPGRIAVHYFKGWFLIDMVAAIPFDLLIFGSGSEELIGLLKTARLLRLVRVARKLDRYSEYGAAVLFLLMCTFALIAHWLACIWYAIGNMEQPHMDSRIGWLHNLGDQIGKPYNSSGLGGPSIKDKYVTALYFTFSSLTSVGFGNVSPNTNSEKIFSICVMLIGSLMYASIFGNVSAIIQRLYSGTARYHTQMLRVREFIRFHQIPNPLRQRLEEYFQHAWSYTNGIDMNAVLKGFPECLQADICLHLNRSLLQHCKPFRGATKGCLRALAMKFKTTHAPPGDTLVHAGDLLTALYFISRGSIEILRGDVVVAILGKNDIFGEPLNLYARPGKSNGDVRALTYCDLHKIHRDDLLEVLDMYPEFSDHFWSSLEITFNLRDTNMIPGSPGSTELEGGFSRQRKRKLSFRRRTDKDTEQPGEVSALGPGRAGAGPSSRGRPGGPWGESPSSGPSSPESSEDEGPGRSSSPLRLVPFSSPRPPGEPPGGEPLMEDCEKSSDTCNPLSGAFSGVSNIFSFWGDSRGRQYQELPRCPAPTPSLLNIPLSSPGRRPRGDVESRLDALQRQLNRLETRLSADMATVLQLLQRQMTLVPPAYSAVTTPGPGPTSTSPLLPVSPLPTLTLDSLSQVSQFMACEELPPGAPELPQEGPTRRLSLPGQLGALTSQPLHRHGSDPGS

This assay concerns the target Voltage-gated inwardly rectifying potassium channel KCNH2 (Homo sapiens) (UniProt Q12809). Put plainly: KCNH2 potassium channel function modulators, cell-based (AID 376).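 Also: 0% = buffer alone and 100% = reference blocker.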 The settings on record: hERG-expressing cells, channel activity single-concentration screen; concentration not given here.
For the compound `Cc1nc([N+](=O)[O-])cn1-c1nc2ccccn2c1[N+](=O)[O-]`, the hERG blockade is -4.23% (inactive).

For the compound `O=C(Nc1cccc(Cl)c1)Nn1cnnc1`, the hERG blockade was 10.3% (inactive).

Take `NC(=S)NN=Cc1c[nH]c2ccccc12`: the hERG blockade was 9.72% (inactive).

`O=C(O)CSc1ccccc1C(=O)O`: the hERG blockade is -2.77% (inactive).

`FC(F)(F)c1nc(SCc2ccc(Cl)cc2)n[nH]1`: the hERG blockade was 4.58% (inactive).

For `Oc1ccc(Cn2c(-c3ccc(O)cc3)nc3ccccc32)cc1`, the hERG blockade is 9.19% (inactive).

Turning to `NC(N)=NC1C(O)C(O)C(O)C(N=C(N)N)C1O` (stereo unspecified), the hERG blockade is -0.537% (inactive).

Take `COc1ccc2nccc(SCC(=O)O)c2c1`: the hERG blockade is -9.78% (inactive).

Consider `O=C1c2ccccc2C(=O)N1c1ccc(Cc2ccc(N3C(=O)c4ccccc4C3=O)cc2)cc1`, for which the hERG blockade was -0.893% (inactive).

Regarding `O=C(CON1C(=O)c2ccccc2C1=O)c1ccccc1`, the hERG blockade was 13.2% (inactive).

In the case of `N#CC(C#N)=CNCCN1CCN(C=C(C#N)C#N)CC1`, the hERG blockade is -5.6% (inactive).

On to `O=c1[nH][nH]c(=S)c(=O)[nH]1`, for which the hERG blockade is 4.97% (inactive).

For `COc1cc(C2SCCCCCCCCCCSC(c3ccc(O)c(OC)c3)SCCCCCCCCCCS2)ccc1O` (stereo unspecified), the hERG blockade is 2.15% (inactive).

With `O=C(O)C(Cc1cn[nH]n1)=NO`, the hERG blockade is 7.89% (inactive).

Consider `NC(CC1=CS(=O)(=O)c2ccc(Cl)cc21)C(=O)O` (stereo unspecified), for which the hERG blockade was 0.214% (inactive).

Turning to `Nc1ncnc2c1ncn2CCCCC(=O)O`, the hERG blockade is -16.5% (inactive).

`CCCC(c1cc(C(C)(C)C)c(O)cc1C)c1cc(C(C)(C)C)c(O)cc1C`: the hERG blockade is 4.17% (inactive).

For `O=C(O)CCC(=O)Nc1ccc2ccccc2c1`, the hERG blockade is 10% (inactive).

On to `Cc1cccc(CNc2ncnc3[nH]ncc23)c1`, for which the hERG blockade was -7.57% (inactive).

On to `O=C(O)CSCCc1ccccc1`, for which the hERG blockade was 5.62% (inactive).

For the compound `Cc1c2cnccc2c(C)c2c1c1ccccc1n2CCOC(=O)c1ccccc1`, the hERG blockade is 17.4% (inactive).

For `O=c1[nH]c(=S)[nH]c2c1CN(CCCN1CCOCC1)CN2`, the hERG blockade is 3% (inactive).

As to `O=S1(=O)NC2CCC3NS(=O)(=O)NC4CCC(N1)N4S(=O)(=O)N23` (stereo unspecified), the hERG blockade is 0.569% (inactive).

With `N=C(N)SC1c2ccccc2-c2cc([N+](=O)[O-])ccc21` (stereo unspecified), the hERG blockade is 50.8% (active).

For the compound `COc1ccc(OC)c(-c2cc(C(=O)O)c3cc4ccccc4cc3n2)c1`, the hERG blockade was -16.1% (inactive).

Take `NC(=O)C1CCCN1Cc1ccc2c(c1)OCO2` (stereo unspecified): the hERG blockade was -14.4% (inactive).

With `Oc1c(Br)cc(Br)cc1CN(Cc1cc(Br)cc(Br)c1O)C1CCCCC1`, the hERG blockade is -7.44% (inactive).

For `O=C1C(Cl)=C(Nc2ccc(S(=O)(=O)Nc3ccccn3)cc2)C(=O)c2ccccc21`, the hERG blockade is 9.57% (inactive).

Take `S=c1nc[nH]c2c1ncn2Cc1ccco1`: the hERG blockade is -15.9% (inactive).

Take `Cn1ccnc1CC(C)(O)c1ccccc1` (stereo unspecified): the hERG blockade was -2.58% (inactive).

On to `OCC1CCCC(n2cnc3c(=S)nc[nH]c32)O1` (stereo unspecified), for which the hERG blockade was -13.5% (inactive).

With `OC1CC2CCC(C1)N2CCCN1c2ccccc2Sc2ccc(Cl)cc21` (stereo unspecified), the hERG blockade is 89.8% (active).

Turning to `CCCC(Sc1nc(N)nc2nc[nH]c12)C(=O)O` (stereo unspecified), the hERG blockade is 2.81% (inactive).

For the compound `O=C(O)C(=Cc1ccccc1)Cc1ccccc1`, the hERG blockade is -1.14% (inactive).

`C[N+]1(C(CO)Cc2c[nH]c3ccccc23)Cc2ccccc2C1` (stereo unspecified): the hERG blockade is 1.67% (inactive).

As to `c1ccc(SC(Sc2ccccc2)c2ccc3c(c2)OCO3)cc1`, the hERG blockade is 15.6% (inactive).

`CN1CCN(Cc2nc3cccc4c3c([n+]2[O-])-c2ccccc2-4)CC1`: the hERG blockade was 39.2% (active).

In the case of `Cc1ccc2nc(NN=Cc3cccc(C)n3)cc(C)c2c1`, the hERG blockade is 26.3% (active).

Regarding `CN(C)CCCNc1ncnc2nc[nH]c12`, the hERG blockade is 3.18% (inactive).

Turning to `Cc1nc2cccc([N+](=O)[O-])c2n1CCCN(C)C`, the hERG blockade is 3.79% (inactive).

For the compound `Oc1c(C(O)(c2ccccc2)c2ccc3ccccc3c2O)ccc2ccccc12`, the hERG blockade was 50.7% (active).

As to `COc1ccc2cc1Oc1ccc(cc1)CC1c3cc(c(OC)cc3CCN1C)Oc1c(OC)c(OC)cc3c1C(C2)N(C)CC3` (stereo unspecified), the hERG blockade is 70.1% (active).

As for `CC(=O)C1(N=Nc2ccc(S(N)(=O)=O)cc2)CCOC1=O` (stereo unspecified), the hERG blockade is -10.6% (inactive).

As for `Oc1cccnc1CN1CCCCC1`, the hERG blockade is -6.51% (inactive).

Turning to `N=C(N)SCc1nc(-c2ccc(Cl)cc2)no1`, the hERG blockade was -25.1% (active).

`Cc1cc2ccc(OC(=O)c3ccc(N=C(N)N)cc3)cc2oc1=O`: the hERG blockade is 13.7% (inactive).

Take `O=C(O)C1(C(=O)O)CCN(S(=O)(=O)c2ccccc2)CC1`: the hERG blockade was -10% (inactive).

Regarding `O=C(c1ccccc1)C(Nc1ccc2ccccc2c1)c1ccccc1` (stereo unspecified), the hERG blockade was 25.3% (active).

Turning to `Oc1cc(CN2COc3ccccc32)c(O)cc1CNC1CCCCC1`, the hERG blockade was 6.98% (inactive).

As for `NCCSS(=O)(=O)CCN`, the hERG blockade is 3.89% (inactive).

Turning to `CN(C)CCCN1c2ccccc2Sc2cnccc21`, the hERG blockade is 73.5% (active).

In the case of `Cc1cc2cc3c(=O)[nH]c(=O)[nH]c3nc2cc1C`, the hERG blockade is -26% (active).

For `c1ccc(-c2nnn(CCN3CCCCC3)n2)cc1`, the hERG blockade is -7.12% (inactive).

In the case of `NC(N)=NC(N)=Nc1ccccc1` (tested in a mixture with another compound), the hERG blockade was -3.28% (inactive).

For the compound `Oc1c(Cl)cc(C(c2cc(Cl)c(O)c(Cl)c2)C(c2cc(Cl)c(O)c(Cl)c2)c2cc(Cl)c(O)c(Cl)c2)cc1Cl`, the hERG blockade was 25.7% (active).

`Cc1cccc(Cl)c1NCC(O)CN1CCN(C)CC1` (stereo unspecified): the hERG blockade was -2.1% (inactive).

For the compound `CC(=NNS(=O)(=O)c1ccc(C)cc1)P(=O)(O)O`, the hERG blockade was 15.5% (inactive).

Regarding `CC1CCCC(CC(=O)O)(CC(=O)O)C1` (stereo unspecified), the hERG blockade was -3.65% (inactive).

Take `c1ccc(SCCc2ccncc2)cc1`: the hERG blockade is 5.61% (inactive).

For `COc1cc(N=Nc2cccc(S(N)(=O)=O)c2)c2ccccc2c1N`, the hERG blockade is 70.8% (active).

`Cc1ccc(C(O)c2cnc(C)n2Cc2ccccc2)cc1` (stereo unspecified): the hERG blockade is 0.183% (inactive).

For the compound `O=C(O)C(Cc1ccc(O)c([N+](=O)[O-])c1)N1C(=O)c2ccccc2C1=O` (stereo unspecified), the hERG blockade was -10.2% (inactive).

Turning to `CN1CCCC1c1cccnc1.O=C(O)c1ccccc1O.O=C([OH2+])c1ccccc1O.O=C([OH2+])c1ccccc1O.O=C([OH2+])c1ccccc1O.[Mn+2]` (stereo unspecified), the hERG blockade is 15.5% (inactive).

As for `CN(CCC(=O)O)S(=O)(=O)c1ccccc1`, the hERG blockade is -22% (active).

For the compound `Nc1n[nH]c2ccccc12`, the hERG blockade is 0.624% (inactive).

For the compound `COc1ccc(-c2cc(C(O)C3CCCCN3)c3ccccc3n2)cc1` (stereo unspecified), the hERG blockade was 72.7% (active).

For the compound `COC(=O)C1C(OS(=O)(=O)O)CCC2CN3CCc4c([nH]c5ccccc45)C3CC21` (stereo unspecified), the hERG blockade was -1.73% (inactive).

Turning to `NC(=O)NOCC1NC(=O)NC1=O` (stereo unspecified), the hERG blockade is -12% (inactive).

On to `Cc1cc(Nc2ccc(N=Nc3ccc(O)c4ncccc34)cc2)nc(C)n1`, for which the hERG blockade was 7.41% (inactive).

Regarding `NS(=O)(=O)c1ccc(NCc2cnc3ccccc3n2)cc1`, the hERG blockade is -7.4% (inactive).

Regarding `Cc1cc(C(=O)CSC(=S)SC(C)(C)C)ccc1Cl`, the hERG blockade was 8.12% (inactive).

Regarding `O=C(NCc1cccs1)OC1CC2CCC1C2` (stereo unspecified), the hERG blockade is -2.2% (inactive).

With `Nc1nc(SCC(=O)O)[nH]c(=O)c1N`, the hERG blockade was 5.23% (inactive).

With `Oc1ccc(Cl)cc1C=Nc1cnc2ccccc2c1`, the hERG blockade was 9.11% (inactive).

With `O=CNc1ncn[nH]1`, the hERG blockade was -3.79% (inactive).

For the compound `Nc1ccc(S(=O)(=O)NCCS(=O)(=O)O)cc1`, the hERG blockade was -20.3% (active).

As for `Nc1c(S(N)(=O)=O)cc(S(N)(=O)=O)cc1S(N)(=O)=O`, the hERG blockade was 11.4% (inactive).

Consider `CN(CC(=O)O)CC(=O)O`, for which the hERG blockade is 9.14% (inactive).

Consider `O=C(O)CSc1cc(-c2ccccc2)nc2ccccc12`, for which the hERG blockade was -16.2% (inactive).

For `OCC(CCc1c[nH]c2ccccc12)c1c[nH]c2ccccc12` (stereo unspecified), the hERG blockade was 53.3% (active).

For `CC(C)(C)C(=O)C(C(c1ccccc1)N1CCOCC1)N1CCOCC1` (stereo unspecified), the hERG blockade was 18.3% (inactive).

On to `Nc1nc(-c2cc(-c3cccc4ccccc34)nc(N)n2)cc(-c2cccc3ccccc23)n1`, for which the hERG blockade was 3.59% (inactive).

As for `NC(N)=NN=Cc1ccc(C2CCNCC2)cc1`, the hERG blockade is 6.62% (inactive).

For `CC1=CC(C)(C)Nc2ccc(CSc3ccccc3)cc21`, the hERG blockade was 0.516% (inactive).

For `CC1(C)OCC(C2OC3OC(C)(C)OC3C2N)O1` (stereo unspecified), the hERG blockade is -5.67% (inactive).

Take `OCCn1cnc2c(SCc3ccccc3)ncnc21`: the hERG blockade was -7.5% (inactive).

As to `O=C(CSc1nc2ccccc2s1)c1sc2sc3ccccc3[n+]2c1O`, the hERG blockade is 1.71% (inactive).

With `c1ccc(CN2COc3c(ccc4c5c(ccc34)CN(Cc3ccccc3)CO5)C2)cc1`, the hERG blockade is -6.83% (inactive).

With `Cc1ccc(S(=O)(=O)Nc2cc(=O)[nH]c3c2CCC3)cc1`, the hERG blockade is 15.4% (inactive).

Consider `Clc1ccccc1NN(Cc1ccncc1)c1ccccc1Cl`, for which the hERG blockade is 9.21% (inactive).

In the case of `CN1CCN(CCCBr)CC1`, the hERG blockade is 25.3% (active).

Regarding `Cn1c(=O)c2c(ncn2CN2CCN(Cn3cnc4c3c(=O)n(C)c(=O)n4C)CC2)n(C)c1=O`, the hERG blockade is 0.775% (inactive).

As to `Nc1ncnc2c1nc(-c1ccccc1)n2C1OC(CO)C(O)C1O` (stereo unspecified), the hERG blockade was -5.56% (inactive).

Take `CN(C)CCNCCN`: the hERG blockade is 4.72% (inactive).

For the compound `Cc1nc(CN2CCCCC2)c(O)c(=O)[nH]1`, the hERG blockade was -28.2% (active).

For `O=C(O)CSc1ccc([N+](=O)[O-])cc1[N+](=O)[O-]`, the hERG blockade was 2.18% (inactive).

Consider `NCC1OC(n2cnc3c(=O)[nH]c(N)nc32)C(O)C1O` (stereo unspecified), for which the hERG blockade is 5.66% (inactive).

`Cc1ccc(NC(c2ccccc2)c2ccc3cccnc3c2O)cc1` (stereo unspecified): the hERG blockade was -7.23% (inactive).

For `Oc1ccc(Cc2cc(Cl)cc(Cl)c2O)cc1Cl`, the hERG blockade was 45.1% (active).

In the case of `O=C(O)CN(CCN(CC(=O)O)CC(=O)O)CC(=O)O.[Cu+2]`, the hERG blockade was 1.62% (inactive).

For the compound `C[N+](C)(C)c1ncnc2c1ncn2C1CCCCO1` (stereo unspecified), the hERG blockade is -24.9% (active).

On to `CN(C)c1ccc(C(C#N)N2CCCN(C(C#N)c3ccc(N(C)C)cc3)C2c2ccc(N(C)C)cc2)cc1` (stereo unspecified), for which the hERG blockade is 6% (inactive).

Turning to `O=C1CCC(c2ccccc2)=NN1c1nc2ccccc2s1`, the hERG blockade is -9.74% (inactive).

`O=C(O)CCc1nc2ccccc2[nH]1`: the hERG blockade was -3.47% (inactive).

As to `CC1OC(CC(=O)O)Cc2c1c(O)c1c(O)cc(-c3cc(=O)c4c(=O)c5c(c(=O)c=4c3=O)CC(CC(=O)O)OC5C)c(O)c1c2O` (stereo unspecified), the hERG blockade was 14.9% (inactive).

`C[n+]1cccc(C=Cc2ccc3cccc(O)c3n2)c1`: the hERG blockade is 48.1% (active).
